Our source for the Potency values is PubChem BioAssay (NCATS).

Records with an inconclusive call do not appear. A call without a number means that no potency is given here. Activity calls are given as the source filed them. The call rests on the fitted dose curve; in most records, active means well fitted inhibition curve with a large enough effect; inconclusive means small, poorly fitted or top-dose-only effect; inactive means no such curve, though single readings can be large or run the other way.
Potency means the concentration at half of the fitted maximal effect.

Tumor susceptibility gene 101 protein (Homo sapiens), sequence (Q99816 whole entry, looked up, the tested form may be a part): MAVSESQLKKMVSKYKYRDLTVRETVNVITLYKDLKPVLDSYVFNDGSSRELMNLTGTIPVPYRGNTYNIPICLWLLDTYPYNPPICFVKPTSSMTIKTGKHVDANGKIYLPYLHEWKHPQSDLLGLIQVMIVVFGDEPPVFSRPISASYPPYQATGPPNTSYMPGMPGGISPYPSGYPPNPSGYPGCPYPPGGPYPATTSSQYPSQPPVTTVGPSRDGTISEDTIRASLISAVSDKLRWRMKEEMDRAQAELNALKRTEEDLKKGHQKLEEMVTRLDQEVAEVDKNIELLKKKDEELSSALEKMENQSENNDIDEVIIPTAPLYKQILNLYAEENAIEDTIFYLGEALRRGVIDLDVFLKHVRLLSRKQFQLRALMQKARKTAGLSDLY

The target in the assay is Tumor susceptibility gene 101 protein (Homo sapiens) (UniProt Q99816). The experiment in a line: qHTS Assay for Iinhibitors of HIV-1 Budding by Blocking the Interaction of PTAP/TSG101: Hit Validation (AID 651600). Further: nearly all actives have a fitted effect of over 70% in size. As to conditions: PTAP peptide/TSG101 UEV interaction, biochemical assay; series mostly up to 57.5 µM. Put shortly:
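FITC-PTAP peptide (50 nM final) binding to Tsg101 binding domain (10 uM final) was measured by polarization after 20 min at r.t. with compounds, in 10 mM HEPES pH 7.5 buffer with 0.15 M NaCl and 0.01% Tween 20.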
A general note: Quantitative high-throughput screening tests each substance at several concentrations.
For the molecule `COc1cc2c(cc1OC)-c1cc3ccc4c(c3c[n+]1CC2)OCO4`, the Potency is 13 µM (active). For `COc1ccc(CCn2c(NN=C(C)C)nc3c2c(=O)[nH]c(=O)n3C)cc1`, the Potency entry was “inactive”. The result for `Cc1ccc(CNC(=O)C2CCCN(S(=O)(=O)c3c(C)[nH]c(=O)[nH]c3=O)C2)cc1` (stereo not given) reads “inactive”; that for `CSCC(C)N1CCC(n2nccc2NC(=O)CCCc2ccccc2)CC1` (stereo not given), 13 µM (active). For `Cc1cccc(CCNC(=O)c2sc3nc4n(c(=O)c3c2C)CCCC4)c1`, the Potency result was “inactive”. The result for `Nc1ccc2c(c1)C/C(=C/c1ccco1)C2=O` reads “inactive”; that for `Nc1nnnn1/N=C/c1cc(Cl)cc(Cl)c1O`, 18.3 µM (active); that for `Cc1ccc(-c2nc(C=Nc3ccc(O)cc3)c(O)o2)cc1`, “inactive”. With `O=C(O)c1ccc(-n2c(-c3ccc(Br)cc3)n[nH]c2=S)cc1`, the Potency entry is “inactive”.

Take `CN1C(=O)NC(c2ccccc2[N+](=O)[O-])C2=C1CCCC2=O` (stereo not given): the Potency is 16.3 µM (active). Turning to `Cc1cc(Br)ccc1NC(=O)c1sc2nc3n(c(=O)c2c1C)CCCC3`, the Potency entry is “inactive”.

Take `COC(=O)C[C@H]1c2cc(F)ccc2S(=O)(=O)N1c1ccccc1`: the Potency result was “inactive”. Regarding `O=C(CC1CC2CCC1C2)NCc1cccs1` (stereo not given), the Potency result was “inactive”. The result for `O=C1c2cccc3c([N+](=O)[O-])ccc(c23)C(=O)N1c1ccc(Cl)cn1` reads “inactive”; that for `CCCN1CCCc2cc(CN)ccc21`, “inactive”. For `Cc1ccccc1-n1c(SCc2c(C)noc2C)nnc1-c1cccnc1`, the Potency result was “inactive”.

On to `CN(C)CCNc1ccc2ncn3c4ccc(O)cc4c(=O)c1c23`, for which the Potency is 8.19 µM (active). Take `CCN(CC)S(=O)(=O)c1ccc(C(=O)OCCN2C(=O)c3cccc4c(N5CCOCC5)ccc(c34)C2=O)cc1`: the Potency was 4.11 µM (active). Consider `Cn1c2ccc(F)cc2c2nc3ccccc3nc21`, for which the Potency entry is “inactive”.

Regarding `Cn1cc(/C=C(\C#N)C(=O)Nc2ccccc2O)c2ccccc21`, the Potency result is “inactive”. Turning to `COc1ccc(-n2nc(C(=O)Nc3ccc(OC)c(OC)c3)c3c4ccccc4n(C)c3c2=O)cc1`, the Potency entry is “inactive”. As to `CCCCCCn1c(=O)[nH]c2nc3cc(N)ccc3nc2c1=O`, the Potency is 14.6 µM (active). For the molecule `NC(=O)c1ccccc1NCC(=O)c1ccc(F)cc1`, the Potency result is “inactive”. Consider `O=C(CCN1C(=O)/C(=C/c2ccco2)SC1=S)Nc1ccc(O)cc1C(=O)O`, for which the Potency result is “inactive”.

As for `Cc1cccc2cc(/C=C3\N=C(c4ccccc4)OC3=O)c(N3CCOCC3)nc12`, the Potency entry was “inactive”. For `COc1ccc(NC(=O)c2cccc(-c3ccc(O)cc3)c2)cn1`, the Potency is 20.6 µM (active). For the molecule `Cc1c(N=C2N=C(NC(=O)c3ccc(F)cc3)c3ccccc32)c(=O)n(-c2ccccc2)n1C`, the Potency entry is “inactive”. Regarding `O=C(CN1C(=O)NC(Cc2c[nH]c3ccccc23)C1=O)Nc1ccccc1C(F)(F)F` (stereo not given), the Potency result was “inactive”.

With `COc1ccc(-c2onc3ccc(Br)cc23)cc1`, the Potency result was “inactive”. `CCOc1ccc(N(CC(=O)NCc2ccc(F)cc2)S(=O)(=O)c2c(C)noc2C)cc1`: the Potency entry is “inactive”. The result for `C=C1CCN(c2ccc(C(=O)O)cc2[N+](=O)[O-])CC1` reads “inactive”; that for `Clc1ccc(-c2nnc3sc(-c4ccc(Br)o4)nn23)cc1`, 4.61 µM (active); that for `Cc1ccc(C2C=C(c3ccccc3)Nc3nc(NS(C)(=O)=O)nn32)cc1` (stereo not given), “inactive”. Regarding `Oc1oc(-c2ccccc2)nc1C=Nc1cccc2ccccc12`, the Potency result was “inactive”.

In the case of `Nc1cnccc1C(=O)O`, the Potency was 20.6 µM (active).

Regarding `O=C(/C=C/c1ccc(Cl)cc1Cl)c1nc2ccccc2[nH]1`, the Potency was 20.6 µM (active). For the molecule `C1=C(c2ccc(-c3ccccc3)cc2)Nc2ncnn2C1c1ccco1` (stereo not given), the Potency result is “inactive”.

Turning to `CC1CCc2cccc3c2N1c1cc(C#N)c(C#N)cc1O3` (stereo not given), the Potency entry was “inactive”. Take `CCCCn1c(SCC(=O)c2cc(OC)ccc2OC)nc2cc(S(N)(=O)=O)ccc21`: the Potency result was “inactive”. `O=C(NCc1cc(C(F)(F)F)ccc1Cl)c1cccc2c1C(=O)c1ccc(N3CCC(Cc4ccccc4)CC3)cc1S2(=O)=O`: the Potency was 13 µM (active).
